Results from PubChem BioAssay (EPA / NIEHS).
Records with an inconclusive call do not appear. The source made the active and inactive calls. The calls were made as follows, unless noted: active = hit-call score of the fitted dose curve at least 0.9, where 1 is the maximum; inactive = score below 0.9.

Legend:
[1] = CCTE_Shafer_MEA_dev_firing_rate_mean: CCTE's Neural Network Formation Assay for Mean Firing Rate, Shafer Lab (AID 2284031);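 also: curve fitted for loss of firing so AC50 reflects decreased mean firing rate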
Outline: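 Extracellular spike frequency, AUC over DIV 5–12 recordings, in rat cortical neuron MEA cultures dosed from plating; loss direction vs DMSO.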

[2] = CCTE_Shafer_MEA_dev_per_burst_spike_percent: CCTE's Neural Network Formation Assay for Percent of Spikes in a Burst, Shafer Lab (AID 2284032);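 also: fitted as a decrease in burst spike percentage below DMSO baseline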
Outline: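 Value is trapezoidal AUC over recordings on days 5, 7, 9 and 12 of the well-mean fraction of spikes falling in single-electrode bursts; rat cortical cultures exposed continuously from plating, treatment renewed DIV 5 and 9, fitted downward against DMSO.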

[3] = CCTE_Shafer_MEA_dev_active_electrodes_number: CCTE's Neural Network Formation Assay for Number of Active Electrodes, Shafer Lab (AID 2284040; active = hit-call score of the fitted dose curve at least 0.9, where 1 is the maximum;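 also: potency for loss of active electrodes versus DMSO so lower counts are hits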)
Outline: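 Developing rat cortical networks on MEAs, exposed DIV 0–12. Value is the AUC of active-electrode counts (≥5 spikes/min) from days 5, 7, 9, 12, relative to DMSO.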

[4] = CCTE_Shafer_MEA_dev_burst_rate: CCTE's Neural Network Formation Assay for Burst Rate, Shafer Lab (AID 2284042);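 also: potency for loss of burst rate below DMSO control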
Outline: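 Primary rat cortical neurons on PEI-coated 48-well MEA plates (laminin added with cells at plating) (16 electrodes/well), exposed from plating to day 12, dosing renewed at DIV 5 and 9. Burst rate averaged over active electrodes, recorded DIV 5, 7, 9, 12, summarized as AUC; loss versus DMSO.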

[5] = CCTE_Shafer_MEA_dev_bursting_electrodes_number: CCTE's Neural Network Formation Assay for Number of Bursting Electrodes, Shafer Lab (AID 2284043; active = hit-call score of the fitted dose curve at least 0.9, where 1 is the maximum;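 also: potency is for loss of bursting electrodes relative to DMSO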)
Outline: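 Rat cortical primary neurons, 48-well MEA, 16 electrodes/well; dosing DIV 0–12, re-dosed with full media change DIV 5, 9. Recordings DIV 5/7/9/12, AxIS adaptive spike detector; bursting electrode = ≥1 burst/2 min. AUC across days; loss of signal vs DMSO.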

[6] = CCTE_Shafer_MEA_dev_burst_duration_mean: CCTE's Neural Network Formation Assay for Mean Burst Duration, Shafer Lab (AID 2284045);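 also: curve fitted for loss meaning shorter burst duration than DMSO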
Outline: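 Rat cortical cultures, 1.5 x 10^5 cells/well with laminin drop; continuous dosing days 0–12, media plus treatment refreshed DIV 5, 9. AxIS adaptive spike detection; mean single-electrode burst duration, AUC over four recordings, negative direction vs DMSO.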

[7] = CCTE_Shafer_MEA_dev_inter_network_spike_interval_mean: CCTE's Neural Network Formation Assay for Mean Inter-network Spike Interval, Shafer Lab (AID 2284047)
Outline: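 Primary rat cortical neurons on 16-electrode MEA wells, exposed from plating day 0 through DIV 12, compound renewed at DIV 5 and 9 media changes. Mean interval between network-spike peaks recorded DIV 5, 7, 9, 12; collapsed as trapezoidal AUC, fitted downward versus DMSO.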

[8] = CCTE_Shafer_MEA_dev_network_spike_number: CCTE's Neural Network Formation Assay for Number of Network Spikes, Shafer Lab (AID 2284048);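 also: synchronized bursts across electrodes counted on days 5 7 9 12 and integrated as AUC; fit as a loss of signal meaning fewer network spikes than DMSO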
Outline: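 Rat cortical primary cultures on 48-well MEA (16 electrodes/well); continuous exposure DIV 0–12, full medium and treatment exchange DIV 5, 9. Readout: network spike count, AxIS adaptive detection, recordings DIV 5/7/9/12 collapsed to AUC; loss-of-signal fit, DMSO baseline.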

[9] = CCTE_Shafer_MEA_dev_network_spike_peak: CCTE's Neural Network Formation Assay for Mean Number of Electrodes in Network Spike, Shafer Lab (AID 2284049);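 also: fitted for loss of signal meaning fewer electrodes in network spikes than DMSO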
Outline: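 Network-spike peak electrode count from recordings on days 5, 7, 9 and 12 was combined as trapezoidal area under the curve. Rat cortical cultures were treated continuously from plating, with compound renewed at each feed (DIV 5, 9); fits versus DMSO.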

[10] = CCTE_Shafer_MEA_dev_spike_duration_mean: CCTE's Neural Network Formation Assay for Mean Spike Duration, Shafer Lab (AID 2284051);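 also: mean network spike duration pooled as area under curve over DIV 5 to 12 recordings; potency for a decrease in mean network spike duration versus DMSO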
Outline: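 Primary rat cortical neurons on 16-electrode MEA wells (PEI-coated, laminin in plating drop), exposed from plating through DIV 12 with compound renewed at DIV 5 and 9. Mean network-spike duration recorded DIV 5, 7, 9, 12; trapezoidal AUC across days, DMSO baseline.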

[11] = CCTE_Shafer_MEA_dev_network_spike_duration_std: CCTE's Neural Network Formation Assay for Standard Deviation of Network Spike Duration, Shafer Lab (AID 2284052);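 also: area under curve of spike duration SD across recording days 5 to 12; hits are decreases in network spike duration SD versus DMSO vehicle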
Outline: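 Primary rat cortical neurons on PEI-coated 16-electrode MEA wells, exposed from plating day 0 through day 12 with compound renewed at DIV 5 and 9. Network spike duration SD recorded on days 5, 7, 9, 12, collapsed as trapezoidal AUC; loss-of-signal fit versus DMSO.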

[12] = CCTE_Shafer_MEA_dev_per_network_spike_spike_number_mean: CCTE's Neural Network Formation Assay for Mean Number of Spikes in a Network Spike, Shafer Lab (AID 2284053);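 also: fitted as decrease in spikes per network spike relative to DMSO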
Outline: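 Primary rat cortical neurons on 48-well, 16-electrode MEA plates were exposed from plating to DIV 12, with dosing renewed on DIV 5 and 9. Spikes per network spike (0.05 s peak window) were recorded on DIV 5, 7, 9 and 12 and collapsed as trapezoidal AUC versus DMSO.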

[13] = CCTE_Shafer_MEA_dev_per_network_spike_spike_percent: CCTE's Neural Network Formation Assay for Percent of Spikes in a Network Spike, Shafer Lab (AID 2284054)
Outline: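 Read-out: percent of spikes falling in a 0.05 s window at network-spike peak, from spontaneous MEA recordings on days 5, 7, 9 and 12; trapezoidal AUC; loss of signal versus DMSO. Rat cortical cultures, compound present throughout.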

[14] = CCTE_Shafer_MEA_dev_mutual_information_norm: CCTE's Neural Network Formation Assay for Mutual Information Normalization, Shafer Lab (AID 2284091);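 also: mutual information between electrodes summarised as area under curve across four recording days; potency is for a decrease in mutual information relative to DMSO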
Outline: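 Neurons from rat cortex were seeded at 1.5 x 10^5 cells/well onto PEI-coated MEAs in a laminin drop, then exposed to compound from day 0 for twelve days. Network recordings on four days gave mutual information, summarised by AUC relative to DMSO.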

[15] = CCTE_Shafer_MEA_dev_correlation_coefficient_mean: CCTE's Neural Network Formation Assay for Mean Correlation Coefficient, Shafer Lab (AID 2284093);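 also: well mean pairwise spike train correlation integrated as AUC over recording days 5 to 12; potency fitted for loss of correlation relative to DMSO vehicle wells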
Outline: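 Spontaneous activity recorded on days 5, 7, 9 and 12 post-plating; pairwise spike correlations are averaged across active electrodes and collapsed to an area-under-curve. Rat cortical cultures are dosed from plating through 12 days, with compound renewed at media changes.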

[16] = UKN2_HCS_IMR90_neural_migration: University of Konstanz (UKN) Leist Lab Neural Crest Cell Migration Assay in human induced IMR90 Pluripotent Stem Cells (UKN2) (AID 2284204); settings: actives raise or lower the signal
Outline: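 Stopper-exclusion migration (cMINC), human iPSC-derived neural crest cells; N2-S + EGF/FGF; compound added 24 h post-stopper removal, 24 h exposure. Readout: calcein-AM/Hoechst 30 min, HCS fluorescence imaging; bidirectional fitting, DMSO baseline.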

[17] = IUF_NPC1b_proliferation_BrdU_72hr: Leibniz Research Institute for Environmental Medicine (IUF) 72-hour Neural Progenitor Cell Bromodeoxyuridine (BrdU) Proliferation Assay (NPC1b) (AID 2284207)
Outline: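 Luminescent BrdU ELISA measured DNA synthesis during the last 16 h of a 72 h exposure of primary human neural progenitor spheres grown with EGF and FGF. Signal was fitted relative to DMSO controls.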

[18] = IUF_NPC1a_proliferation_area_72hr: Leibniz Research Institute for Environmental Medicine (IUF) 72-hour Neural Progenitor Cell Proliferation Area Assay (NPC1a) (AID 2284208)
Outline: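 Proliferation read as increase in sphere area by phase-contrast imaging over 72 h continuous compound exposure (no renewal) of hNPC spheres grown with EGF/FGF at 37C, 5% CO2. Growth-factor withdrawal served as positive control; DMSO as baseline.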

[19] = IUF_NPC1_viability_72hr: Viability Assessment at 72 hours in the Leibniz Research Institute for Environmental Medicine (IUF) Neural Progenitor Cell Proliferation Assay (NPC1) (AID 2284209)
Outline: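 Three-day continuous exposure of human neural progenitor spheres under EGF/FGF-driven proliferation; cell viability scored by alamar blue signal versus DMSO.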

[20] = CCTE_Mundy_HCI_Cortical_Synap_Neur_Matur_NeuriteSpotCountPerNeuriteLength: CCTE's Synaptogenesis and Neurite Maturation Assay in rat cortical cells for Neurite Spot Count per Neurite Length, Mundy Lab (AID 2284210)
Outline: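 Read-out: synaptophysin puncta counted along MAP2-stained neurites, normalised to neurite length, by automated high-content imaging. Rat cortical cells; AraC DIV 5; chemical dosing DIV 7; termination DIV 12. DMSO baseline.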

[21] = CCTE_Mundy_HCI_Cortical_Synap_Neur_Matur_BPCount: CCTE's Synaptogenesis and Neurite Maturation Assay in rat cortical cells for Branch Point Count, Mundy Lab (AID 2284211)
Outline: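 In this multiplexed morphology assay, cortical cells from rat receive chemicals at DIV 7 and are fixed at DIV 12, then immunostained and imaged; branch points are counted, with DMSO as baseline.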

Measured: AC50

CC1(C)[C@H](C=C(Cl)Cl)[C@H]1C(=O)OCc1c(F)c(F)cc(F)c1F
inactive: [7] | [11] | [16] | [18] | [19]
active: [1] 23.4 µM | [2] 23.1 µM | [3] 23 µM | [4] 23.7 µM | [5] 23.3 µM | [6] 9.92 µM | [8] 23.3 µM | [9] 16.7 µM | [10] 22.8 µM | [12] 13.1 µM | [13] 12.8 µM | [14] 13.4 µM | [15] 10.7 µM | [17] 0.897 µM | [20] 12.9 µM | [21] 9.4 µM
